Molecules are shown by their SMILES. The panel holds about 79,000 compounds, 15% with a hit somewhere; the sample as a whole holds those more often. A number with no mark means an inactive call. No stated cut-off is given here; in the data, active means growth inhibition above about 70%; inactive means the rest.

The nature of this test: NCI Yeast Anticancer Drug Screen. Data for the mlh1 rad18 strain (AID 175). Conditions: S. cerevisiae mlh1 rad18 strain growth inhibition; at 50.0 µM; stronger effect = higher value. The gist of the method: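 Inhibition values reflect reduced growth of mutant yeast versus vehicle-treated controls following compound exposure; the mutations affect DNA damage repair.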
For the compound `Cn1c(=O)c(N=Nc2c(=O)n(C)c(=O)n3c2[nH]c2ccccc23)c2[nH]c3ccccc3n2c1=O`, the growth inhibition is 12.2%.

Consider `CCCCC(CC)CN(CC(CC)CCCC)C(=O)C(C)OC(=O)C(CC)CCCC` (stereo not given), for which the growth inhibition was 16.9%.

In the case of `CC1CN(CCO)C(C)(C)C1` (stereo not given), the growth inhibition was -17%. With `CC1NCCC(CC(=O)O)C1CC(=O)O` (stereo not given) the figure was -10.3%. With `CCOC(=O)C(Cc1ccccc1)NC(=O)c1[nH]cnc1/N=N/N(C)C` (stereo not given) the figure was -22.3%; with `CCN(CC)CCOC(C)=O`, -26.3%; with `Cc1ccc(S(=O)(=O)OCC2=C(COS(=O)(=O)c3ccc(C)cc3)C3c4ccccc4C2c2ccccc23)cc1`, 4.8%. With `CC1=C(C(=O)NCc2ccccc2)C(c2ccc([N+](=O)[O-])cc2)C(C(=O)NCc2ccccc2)=C(C)N1` the figure was -23.8%; with `O=C(OCCOc1ccc(Cl)cc1Cl)c1ccccc1O`, 0.3%. Take `Clc1ccccc1C=Nc1ccccc1`: the growth inhibition is 34%. On to `COc1ccc(/C(C)=N/NC(=O)CC(=O)N(C(=O)c2ccccc2)c2ccc(C)cc2)cc1`, for which the growth inhibition was -17.9%.

As to `Cc1nc(N)[nH]c(=O)c1CCCNc1ccc(CCCCCCC2(CCl)OCCO2)cc1`, the growth inhibition is -9.4%. With `COC(=O)CC1C(OC)OC23CCC1C2(C)CCC1C3CCC2CC(OC(C)=O)CCC21C` (stereo not given), the growth inhibition was 8.5%. With `O=C(CC(C(=O)c1cccs1)c1cccs1)c1ccsc1` (stereo not given) the figure was -4.1%; with `N#CCCCNc1ccccc1`, -20.6%; with `CCCC(C)C(=O)OC1CCCCC1C` (stereo not given), 0.6%. The same measure for `O=C(Nc1ccccc1[N+](=O)[O-])Oc1ccc(-c2ccccc2)cc1`: -28.9%. Regarding `CCCCCCCCCCCC(=O)CCCCCCCCCCC`, the growth inhibition was -2.7%. The same measure for `C=CC(=O)OCC(C)(C)COC(=O)C=C`: -12.6%; for `Nc1nnnn1C1CCCCC1`: 20.9%; for `Cc1c(C)c(C(=O)O)c(C)c(C)c1C(=O)O`: 0.05%. As to `NC(N)=NC(N)=NCc1ccccc1`, the growth inhibition is 0.85%. The same measure for `Nc1nnc(-c2ccccc2)s1`: 5.05%; for `CCN(CC)CCOC(=O)Cc1ccccc1`: 0.9%. The same measure for `C[n+]1ccc(/C=C/c2ccc(O)c3ncccc23)c2cccc(O)c21`: 44.9%.

For the compound `Cn1c([N+](=O)[O-])cnc1COc1ccc(NC(=O)CN2CCOCC2)cc1`, the growth inhibition is 18.2%. With `CCC(=O)CC(=O)C(=O)OC` the figure was 17%; with `Nc1ccccc1SC1CC(=O)N(c2ccc(Br)cc2)C1=O` (stereo not given), 12.3%; with `CCN(CC)c1nc2ccccc2o1`, -9.2%. `CC(C(=O)O)N(CCC#N)CCC#N` (stereo not given): the growth inhibition was 3.4%. With `COC(=O)CCNC(=O)c1ccccc1` the figure was -3.25%. With `COc1cc(C=O)c(-c2cc(OC)c(OC)cc2C=O)cc1OC` the figure was -2.15%. Take `CN(C)c1c(F)c(F)c(N=Nc2ccccc2)c(F)c1F`: the growth inhibition was -12.1%. The same measure for `Nc1nc2c(c(-c3nc(N)nc4c3CCC4)n1)CCC2`: 10.8%. The same measure for `CC1=C(C(=O)CC(=O)C(=O)Nc2cccc(Cl)c2C)Sc2ccccc2N1`: -10.6%; for `CC(=O)Nc1ccc(F)cc1`: -13.1%. The same measure for `O=C(O)C1CCC1C(=O)O` (stereo not given): -2.5%; for `CC(C)CC(O)C(CC(=O)Nc1ccccc1)S(=O)(=O)c1ccccc1` (stereo not given): -11.8%. On to `Oc1cc(N2CCCC2)ccc1/C=N/N1C(=S)N(c2ccccc2)C(=Nc2ccccc2)C1=Nc1ccccc1`, for which the growth inhibition was -39.9%. The same measure for `CN1CCCN(C)CCCN(C)CCCN(C)CCC1`: 11.8%.

These data come from PubChem BioAssay (NCI).
